In PMC10812921, “Transcriptional Coactivator BOB1 (OBF1, OCA-B) Modulates the Specificity of DNA Recognition by the POU-Domain Factors OCT1 and OCT2 in a Monomeric Configuration”:

What was measured:
POU1 (OCT1 POU domain) = POU1 (OCT1 POU domain) (human, UniProt P14859 260-458); experiment: EMSA-SELEX-seq; no BOB1; 20 mM Tris-HCl pH 7.6, 140 mM NaCl, 10% glycerol, 0.5 mM EDTA, 0.05% Triton X-100, 0.1 mg/mL BSA, 0.1 mg/mL poly(dI-dC), 5 mM DTT, room temperature, 20 min; high values mean tight binding; conditions: protein: recombinant; dsDNA, one strand shown
POU1 (OCT1 POU domain), sequence (P14859 260-458): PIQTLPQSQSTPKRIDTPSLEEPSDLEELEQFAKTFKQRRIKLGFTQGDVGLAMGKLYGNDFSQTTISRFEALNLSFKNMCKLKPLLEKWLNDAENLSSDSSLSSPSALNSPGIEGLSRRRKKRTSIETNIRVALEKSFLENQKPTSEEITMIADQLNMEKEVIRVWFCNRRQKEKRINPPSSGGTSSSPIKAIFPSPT
In short: (§1)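 Binding preference means the percentage of sequenced 8-mers matching a motif pattern. Tagged POU-domain proteins (30 ng), expressed in E. coli BL21, purified under denaturing conditions and renatured, were mixed with 300 ng of a PCR-amplified double-stranded random 35-nt library, with or without 28 ng coactivator protein, for 20 min at RT in 20 μL Tris–HCl pH 7.6 binding buffer. Selection was repeated over four rounds of excising complex bands from native 6% PAGE, eluting and PCR amplification, followed by Illumina sequencing.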

POU2 (OCT2 POU domain) = biological target: T1, POU2 (OCT2 POU domain) (human, UniProt P09086 175-386); experiment: as above; conditions: protein: recombinant; dsDNA, one strand shown
T1 sequence: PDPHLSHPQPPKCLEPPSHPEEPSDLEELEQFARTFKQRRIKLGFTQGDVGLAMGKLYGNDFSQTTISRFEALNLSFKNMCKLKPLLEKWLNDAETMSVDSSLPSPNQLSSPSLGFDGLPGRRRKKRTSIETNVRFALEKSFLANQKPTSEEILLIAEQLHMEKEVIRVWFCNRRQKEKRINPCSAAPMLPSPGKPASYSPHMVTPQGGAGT
In short: as §1

[1] = biological target: POU1 (OCT1 POU domain);BOB1 (OBF1, OCA-B) (human;human, UniProt P14859;Q16633 260-458;1-256, |); experiment: EMSA-SELEX-seq; with BOB1 (ternary complex band); 20 mM Tris-HCl pH 7.6, 140 mM NaCl, 10% glycerol, 0.5 mM EDTA, 0.05% Triton X-100, 0.1 mg/mL BSA, 0.1 mg/mL poly(dI-dC), 5 mM DTT, room temperature, 20 min; high values mean tight binding; conditions: protein: recombinant;recombinant; copies: 1;1; dsDNA, one strand shown
In short: as §1

[2] = biological target: T2, POU2 (OCT2 POU domain);BOB1 (OBF1, OCA-B) (human;human, UniProt P09086;Q16633 175-386;1-256, |); experiment: as above; conditions: protein: recombinant;recombinant; copies: 1;1; dsDNA, one strand shown
T2 sequence 1: T1 sequence
T2 sequence 2: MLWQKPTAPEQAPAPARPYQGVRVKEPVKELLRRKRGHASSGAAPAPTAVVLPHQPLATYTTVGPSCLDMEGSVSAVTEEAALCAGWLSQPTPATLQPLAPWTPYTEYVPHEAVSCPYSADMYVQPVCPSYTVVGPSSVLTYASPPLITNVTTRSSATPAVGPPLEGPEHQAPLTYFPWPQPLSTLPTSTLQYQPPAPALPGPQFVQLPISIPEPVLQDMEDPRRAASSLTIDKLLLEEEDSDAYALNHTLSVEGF
In short: as §1

AAAGAAAC
binding signal (POU1 (OCT1 POU domain)): 0.0355 % of ANNNNAAN 8-mers
binding signal (POU2 (OCT2 POU domain)): 0.0339 % of ANNNNAAN 8-mers
binding signal [1]: 0.0433 % of ANNNNAAN 8-mers
binding signal [2]: 0.0371 % of ANNNNAAN 8-mers

AGACCAAA
binding signal (POU1 (OCT1 POU domain)): 0.0179 % of ANNNNAAN 8-mers
binding signal (POU2 (OCT2 POU domain)): 0.0213 % of ANNNNAAN 8-mers
binding signal [1]: 0.0246 % of ANNNNAAN 8-mers
binding signal [2]: 0.0239 % of ANNNNAAN 8-mers

AGGCTAAG
binding signal (POU1 (OCT1 POU domain)): 0.0362 % of ANNNNAAN 8-mers
binding signal (POU2 (OCT2 POU domain)): 0.0414 % of ANNNNAAN 8-mers
binding signal [1]: 0.0312 % of ANNNNAAN 8-mers
binding signal [2]: 0.0446 % of ANNNNAAN 8-mers

AATTAAAA
binding signal (POU1 (OCT1 POU domain)): 0.364 % of ANNNNAAN 8-mers
binding signal (POU2 (OCT2 POU domain)): 0.399 % of ANNNNAAN 8-mers
binding signal [1]: 0.156 % of ANNNNAAN 8-mers
binding signal [2]: 0.151 % of ANNNNAAN 8-mers

ACGTAAAC
binding signal (POU1 (OCT1 POU domain)): 0.0358 % of ANNNNAAN 8-mers
binding signal (POU2 (OCT2 POU domain)): 0.0299 % of ANNNNAAN 8-mers
binding signal [1]: 0.0433 % of ANNNNAAN 8-mers
binding signal [2]: 0.0405 % of ANNNNAAN 8-mers

ACTGAAAC
binding signal (POU1 (OCT1 POU domain)): 0.0164 % of ANNNNAAN 8-mers
binding signal (POU2 (OCT2 POU domain)): 0.019 % of ANNNNAAN 8-mers
binding signal [1]: 0.0238 % of ANNNNAAN 8-mers
binding signal [2]: 0.0173 % of ANNNNAAN 8-mers

AGTGGAAG
binding signal (POU1 (OCT1 POU domain)): 0.0324 % of ANNNNAAN 8-mers
binding signal (POU2 (OCT2 POU domain)): 0.0357 % of ANNNNAAN 8-mers
binding signal [1]: 0.0414 % of ANNNNAAN 8-mers
binding signal [2]: 0.0405 % of ANNNNAAN 8-mers

ATACGAAT
binding signal (POU1 (OCT1 POU domain)): 0.0908 % of ANNNNAAN 8-mers
binding signal (POU2 (OCT2 POU domain)): 0.101 % of ANNNNAAN 8-mers
binding signal [1]: 0.0687 % of ANNNNAAN 8-mers
binding signal [2]: 0.0759 % of ANNNNAAN 8-mers

ACACCAAA
binding signal (POU1 (OCT1 POU domain)): 0.0149 % of ANNNNAAN 8-mers
binding signal (POU2 (OCT2 POU domain)): 0.0184 % of ANNNNAAN 8-mers
binding signal [1]: 0.0121 % of ANNNNAAN 8-mers
binding signal [2]: 0.0149 % of ANNNNAAN 8-mers

AGGCGAAA
binding signal (POU1 (OCT1 POU domain)): 0.0389 % of ANNNNAAN 8-mers
binding signal (POU2 (OCT2 POU domain)): 0.0357 % of ANNNNAAN 8-mers
binding signal [1]: 0.0386 % of ANNNNAAN 8-mers
binding signal [2]: 0.0363 % of ANNNNAAN 8-mers

ATCCCAAA
binding signal (POU1 (OCT1 POU domain)): 0.0263 % of ANNNNAAN 8-mers
binding signal (POU2 (OCT2 POU domain)): 0.0253 % of ANNNNAAN 8-mers
binding signal [1]: 0.0343 % of ANNNNAAN 8-mers
binding signal [2]: 0.0297 % of ANNNNAAN 8-mers

ACTTTAAC
binding signal (POU1 (OCT1 POU domain)): 0.032 % of ANNNNAAN 8-mers
binding signal (POU2 (OCT2 POU domain)): 0.0345 % of ANNNNAAN 8-mers
binding signal [1]: 0.0304 % of ANNNNAAN 8-mers
binding signal [2]: 0.0355 % of ANNNNAAN 8-mers

AACGAAAG
binding signal (POU1 (OCT1 POU domain)): 0.0313 % of ANNNNAAN 8-mers
binding signal (POU2 (OCT2 POU domain)): 0.0328 % of ANNNNAAN 8-mers
binding signal [1]: 0.0328 % of ANNNNAAN 8-mers
binding signal [2]: 0.0264 % of ANNNNAAN 8-mers

ACCTCAAA
binding signal (POU1 (OCT1 POU domain)): 0.0149 % of ANNNNAAN 8-mers
binding signal (POU2 (OCT2 POU domain)): 0.0155 % of ANNNNAAN 8-mers
binding signal [1]: 0.0191 % of ANNNNAAN 8-mers
binding signal [2]: 0.0256 % of ANNNNAAN 8-mers

ATGCAAAC
binding signal (POU1 (OCT1 POU domain)): 0.543 % of ANNNNAAN 8-mers
binding signal (POU2 (OCT2 POU domain)): 0.445 % of ANNNNAAN 8-mers
binding signal [1]: 1.35 % of ANNNNAAN 8-mers
binding signal [2]: 1.27 % of ANNNNAAN 8-mers

AAAGCAAG
binding signal (POU1 (OCT1 POU domain)): 0.04 % of ANNNNAAN 8-mers
binding signal (POU2 (OCT2 POU domain)): 0.0368 % of ANNNNAAN 8-mers
binding signal [1]: 0.0457 % of ANNNNAAN 8-mers
binding signal [2]: 0.0421 % of ANNNNAAN 8-mers

AACGAAAC
binding signal (POU1 (OCT1 POU domain)): 0.0225 % of ANNNNAAN 8-mers
binding signal (POU2 (OCT2 POU domain)): 0.027 % of ANNNNAAN 8-mers
binding signal [1]: 0.0238 % of ANNNNAAN 8-mers
binding signal [2]: 0.0157 % of ANNNNAAN 8-mers

AAATAAAG
binding signal (POU1 (OCT1 POU domain)): 0.156 % of ANNNNAAN 8-mers
binding signal (POU2 (OCT2 POU domain)): 0.151 % of ANNNNAAN 8-mers
binding signal [1]: 0.168 % of ANNNNAAN 8-mers
binding signal [2]: 0.171 % of ANNNNAAN 8-mers

AAGTGAAC
binding signal (POU1 (OCT1 POU domain)): 0.0233 % of ANNNNAAN 8-mers
binding signal (POU2 (OCT2 POU domain)): 0.0305 % of ANNNNAAN 8-mers
binding signal [1]: 0.0254 % of ANNNNAAN 8-mers
binding signal [2]: 0.0388 % of ANNNNAAN 8-mers

ACACCAAG
binding signal (POU1 (OCT1 POU domain)): 0.0103 % of ANNNNAAN 8-mers
binding signal (POU2 (OCT2 POU domain)): 0.0178 % of ANNNNAAN 8-mers
binding signal [1]: 0.0129 % of ANNNNAAN 8-mers
binding signal [2]: 0.0124 % of ANNNNAAN 8-mers

ACCGTAAC
binding signal (POU1 (OCT1 POU domain)): 0.0118 % of ANNNNAAN 8-mers
binding signal (POU2 (OCT2 POU domain)): 0.019 % of ANNNNAAN 8-mers
binding signal [1]: 0.018 % of ANNNNAAN 8-mers
binding signal [2]: 0.0272 % of ANNNNAAN 8-mers

AGACGAAC
binding signal (POU1 (OCT1 POU domain)): 0.0202 % of ANNNNAAN 8-mers
binding signal (POU2 (OCT2 POU domain)): 0.0236 % of ANNNNAAN 8-mers
binding signal [1]: 0.0137 % of ANNNNAAN 8-mers
binding signal [2]: 0.0182 % of ANNNNAAN 8-mers

ACCTTAAT
binding signal (POU1 (OCT1 POU domain)): 0.0629 % of ANNNNAAN 8-mers
binding signal (POU2 (OCT2 POU domain)): 0.0679 % of ANNNNAAN 8-mers
binding signal [1]: 0.0418 % of ANNNNAAN 8-mers
binding signal [2]: 0.0545 % of ANNNNAAN 8-mers

AATTCAAC
binding signal (POU1 (OCT1 POU domain)): 0.069 % of ANNNNAAN 8-mers
binding signal (POU2 (OCT2 POU domain)): 0.0708 % of ANNNNAAN 8-mers
binding signal [1]: 0.0589 % of ANNNNAAN 8-mers
binding signal [2]: 0.0512 % of ANNNNAAN 8-mers

ACATTAAC
binding signal (POU1 (OCT1 POU domain)): 0.0984 % of ANNNNAAN 8-mers
binding signal (POU2 (OCT2 POU domain)): 0.115 % of ANNNNAAN 8-mers
binding signal [1]: 0.0402 % of ANNNNAAN 8-mers
binding signal [2]: 0.0363 % of ANNNNAAN 8-mers

AGGGTAAT
binding signal (POU1 (OCT1 POU domain)): 0.186 % of ANNNNAAN 8-mers
binding signal (POU2 (OCT2 POU domain)): 0.279 % of ANNNNAAN 8-mers
binding signal [1]: 0.12 % of ANNNNAAN 8-mers
binding signal [2]: 0.129 % of ANNNNAAN 8-mers

ACCGAAAA
binding signal (POU1 (OCT1 POU domain)): 0.0248 % of ANNNNAAN 8-mers
binding signal (POU2 (OCT2 POU domain)): 0.0322 % of ANNNNAAN 8-mers
binding signal [1]: 0.0226 % of ANNNNAAN 8-mers
binding signal [2]: 0.0165 % of ANNNNAAN 8-mers

ACACGAAG
binding signal (POU1 (OCT1 POU domain)): 0.0206 % of ANNNNAAN 8-mers
binding signal (POU2 (OCT2 POU domain)): 0.0196 % of ANNNNAAN 8-mers
binding signal [1]: 0.0176 % of ANNNNAAN 8-mers
binding signal [2]: 0.0157 % of ANNNNAAN 8-mers

AGAGTAAA
binding signal (POU1 (OCT1 POU domain)): 0.0564 % of ANNNNAAN 8-mers
binding signal (POU2 (OCT2 POU domain)): 0.0386 % of ANNNNAAN 8-mers
binding signal [1]: 0.0605 % of ANNNNAAN 8-mers
binding signal [2]: 0.0512 % of ANNNNAAN 8-mers

AGTGTAAA
binding signal (POU1 (OCT1 POU domain)): 0.0576 % of ANNNNAAN 8-mers
binding signal (POU2 (OCT2 POU domain)): 0.0667 % of ANNNNAAN 8-mers
binding signal [1]: 0.0687 % of ANNNNAAN 8-mers
binding signal [2]: 0.052 % of ANNNNAAN 8-mers
